This is a sample that favours compounds with a hit; in the whole collection about 1.6% have one here.
KCNQ2 block: rat KCNQ2 potassium channel inhibitors, primary screen, cell-based, CHO-K1, FluxOR thallium flux, B-score. Potassium voltage-gated channel subfamily KQT member 2 (Rattus norvegicus), O88943. 20 min; hits give low values. B-score at 10 µM. 1.1% of 310,000 active;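 active means fluorescence ratio B-score at most minus 3 library SDs, with starting brightness B-score within 2 library SDs, cut at about -5.5 in these data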
KCNQ2 pot: potentiators of rat KCNQ2 potassium channel | Potassium voltage-gated channel subfamily KQT member 2 (Rattus norvegicus), O88943 | CHO-K1 KCNQ2, FluxOR thallium flux fluorescence; hits give high values | B-score at 10 µM | 0.54% of 310,000 active;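 active means fluorescence ratio B-score at least 3 SD of library B-scores, with initial fluorescence B-score within 3 of them, cut at about 5.3 in these data; same plate scores as AID 2156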;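 further: B-score of peak minus minimum over baseline fluorescence ratio after K+ and Tl+ stimulus; positive B-score means potentiation of KCNQ2 with more thallium influx and brighter signal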
KCNQ2 inh conf: rat KCNQ2 potassium channel inhibitors, confirmation, cell-based, thallium flux; shares compounds with KCNQ2 block; KCNQ2-expressing cells, inhibition; hits give low values; activity change, negative = inhibition, % at 10 µM; 57% of 1,000 active;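 further: 0% = vehicle wells and values are ratio percent relative to vehicle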
KCNQ1 spec: human KCNQ1 channel inhibition, counter-screen for KCNQ2 inhibitor project, cell-based, FluxOR thallium flux; shares compounds with KCNQ2 block; KCNQ1-expressing cells, FluxOR thallium flux fluorescence; hits give low values; activity change, negative = inhibition, % at 10 µM; 15% of 1,000 active; AID 493026, 2011;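 active means activity change at least 3 SD of negative controls below their mean in both duplicate wells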;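 further: CHO cells stably transfected with KCNQ1 and depolarized by potassium stimulus; peak minus minimum fluorescence over baseline after thallium addition; 0% = vehicle negative control and -100% = blank without thallium stimulus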
Target sequence (P51787 whole entry, looked up): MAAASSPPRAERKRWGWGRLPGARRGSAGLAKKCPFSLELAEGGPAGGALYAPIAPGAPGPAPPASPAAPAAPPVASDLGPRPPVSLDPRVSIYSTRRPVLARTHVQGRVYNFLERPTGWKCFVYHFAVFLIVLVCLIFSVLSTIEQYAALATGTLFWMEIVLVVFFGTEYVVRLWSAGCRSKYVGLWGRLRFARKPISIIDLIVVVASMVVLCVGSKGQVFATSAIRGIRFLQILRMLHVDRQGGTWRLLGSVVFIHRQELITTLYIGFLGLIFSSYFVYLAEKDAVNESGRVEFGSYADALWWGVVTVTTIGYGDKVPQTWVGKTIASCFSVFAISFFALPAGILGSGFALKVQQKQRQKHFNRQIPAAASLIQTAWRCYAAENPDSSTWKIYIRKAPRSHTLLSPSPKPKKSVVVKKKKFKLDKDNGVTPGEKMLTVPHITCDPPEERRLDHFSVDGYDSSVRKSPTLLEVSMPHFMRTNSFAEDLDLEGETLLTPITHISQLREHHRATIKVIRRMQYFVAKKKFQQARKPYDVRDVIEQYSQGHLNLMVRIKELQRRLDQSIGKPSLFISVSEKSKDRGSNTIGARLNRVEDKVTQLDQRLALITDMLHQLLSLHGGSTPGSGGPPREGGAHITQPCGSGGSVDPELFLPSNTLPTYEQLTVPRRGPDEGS
CHO parental ctr: thallium flux change in parental CHO cells, counter-screen for KCNQ2 inhibitor project | shares compounds with KCNQ2 block | hits give low values | activity change, % at 10 µM | 14% of 1,000 active | AID 493029, 2011;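 further: 0% = vehicle negative controls with stimulus buffer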
KCNQ2 patch conf: rat KCNQ2 channel inhibitors, confirmation, cell-based, automated patch clamp, single concentration | calls only at 10 µM | shares compounds with KCNQ2 block | KCNQ2-expressing cells, automated patch clamp current | 49% of 550 active
Numbers without * were called inactive; i = inactive; · = no result given; + = active, no number. Unless noted, how the calls were made is not given here.

SMILES | KCNQ2 block | KCNQ2 pot | KCNQ2 inh conf | KCNQ1 spec | CHO parental ctr | others
Nc1ccc(N=Nc2ccccc2O)c(N)c1 | i | 0.67 | · | · | ·
Cc1ccc(-n2nnc(-c3nccn3C)n2)cc1 | i | 0.65 | · | · | ·
O=C(CCN1C(=O)C2CCCCC2C1=O)N1CCN(S(=O)(=O)c2c(F)cccc2F)CC1 (centres undefined) | i | 0.86 | · | · | ·
COc1ccc2c(c1)-c1c(ssc1=S)C(C)(C)N2C(=O)CSC1=NCCS1 | i | · | · | · | ·
CCCCN(C)c1nc(-c2ccco2)c2c(c1C#N)CC(C)(C)OC2 | -8.16* | -8.16 | i | i | i
CC1=C(C(=O)NCc2ccc3c(c2)OCO3)C2(CCC(C)CC2)OC1=O (centres undefined) | -9.37* | -9.37 | i | i | i
CC1CN(C(=O)c2cc(-c3ccc(Cl)s3)nc3ccccc23)CC(C)O1 (centres undefined) | -8.53* | -8.53 | -33.0%* | i | i | KCNQ2 patch conf=+
CCOc1cc(-c2nc3ccccn3c2NCC2CCCO2)ccc1O (centres undefined) | -9.55* | -9.55 | i | i | i
O=C(Nc1c(-c2ccccc2)nc2ccccn12)c1ccco1 | i | 0.57 | · | · | ·
COc1ccc(-c2cc(C(F)F)n3ncc(C(=O)N4CCc5ccccc5C4)c3n2)cc1 | i | · | · | · | ·
Cc1cccc(C)c1OC1(c2ccccc2)OC(=O)c2ccccc21 (centres undefined) | -8.6* | -8.6 | i | i | i
CCOC(=O)C1=C(CNCc2ccccc2Cl)NC(=O)NC1c1ccc2c(c1)OCO2 (centres undefined) | i | · | · | · | ·
O=c1c2ccccc2oc2cc(OCc3cccc(F)c3)cc(O)c12 | i | · | · | · | ·
CCCC(=O)Nc1cc2c3c(c1)C(C)C(=O)N3CCC2 (centres undefined) | i | · | · | · | ·
O=C(Oc1ccc2ccccc2c1Br)N1CCCCCC1 | -6.66* | -6.66 | i | i | i
CCCC1=Nc2cc(C(=O)N3CCCC3)ccc2Sc2ccc(C)cc21 | i | · | · | · | ·
CCN(CC(=O)Nc1ccccc1C(F)(F)F)C(=O)C1CC(=O)N(Cc2ccccc2)C1 (centres undefined) | i | 0.82 | · | · | ·
c1ccc(Cc2nn3c(C4COc5ccccc5O4)nnc3s2)cc1 (centres undefined) | i | · | · | · | ·
COCCN(C(=O)Nc1ccccc1OC)c1nc2ccccc2s1 | i | · | · | · | ·
Cc1c(N=Cc2cccs2)c(=O)n(-c2ccccc2)n1C | i | · | · | · | ·
Clc1cccc(Cl)c1/C=C/c1nc2ccccc2[nH]1 | -8.72* | -8.72 | -35.5%* | -42.0%* | -29.5%* | KCNQ2 patch conf=i
CCOC(=O)c1ccc2c(c1)nc(COc1ccc3ccccc3c1)n2CC | -9.08* | -9.08 | i | i | i
NC(=O)c1nsc(C(=O)N(Cc2ccc(F)cc2)C(C(=O)NCC2CCCO2)c2ccc(O)cc2)c1N (centres undefined) | i | · | · | · | ·
OCC1(CCc2ccccc2)CCCN(CCCc2ccccc2)C1 (centres undefined) | -6.62* | -6.62 | -35.5%* | -33.5%* | -25.5%* | KCNQ2 patch conf=i
Cc1ccc(S(=O)(=O)c2cnc3cc(C)nn3c2N)cc1 | i | · | · | · | ·
N#CC(C#N)=C1C=CC=CN1/C(=C\c1ccccc1)C(=O)c1cccs1 | -10.1* | -10.1 | i | i | i
COc1ccc(N2CCN(S(=O)(=O)CCNC(=O)C3CC3)CC2)cc1 | i | · | · | · | ·
COc1ccc(CC(=O)Nc2c3c(nn2C(C)(C)C)CS(=O)(=O)C3)cc1 | i | 0.28 | · | · | ·
O=C(NCC(c1ccco1)N1CCc2ccccc21)c1ccccc1 (centres undefined) | i | · | · | · | ·

Compound activity (PubChem BioAssay)
